Hit rate of the full screen: of about 350,000 compounds, about 31,000 (8.9%) were called active. Roughly 15% stayed inconclusive and do not appear here. Many of the other results were omitted from the sample, so actives are more common in it than they were. Values without a mark were called inactive. The call rests on the fitted dose curve; in most records, active means well fitted inhibition curve with a large enough effect; inconclusive means small, poorly fitted or top-dose-only effect; inactive means no such curve, though single readings can be large or run the other way.
These compounds were tested against Histone-lysine N-methyltransferase EHMT2 (Homo sapiens) (UniProt Q96KQ7) (assay: qHTS Assay for Inhibitors of Histone Lysine Methyltransferase G9a). Conditions: G9a H3K9 monomethylation, AlphaScreen, 2 h; series mostly up to 59 µM; activity, negative = inhibition: at the top concentration.
Sequence of Histone-lysine N-methyltransferase EHMT2 (Homo sapiens) (Q96KQ7 913-1193 limits assumed): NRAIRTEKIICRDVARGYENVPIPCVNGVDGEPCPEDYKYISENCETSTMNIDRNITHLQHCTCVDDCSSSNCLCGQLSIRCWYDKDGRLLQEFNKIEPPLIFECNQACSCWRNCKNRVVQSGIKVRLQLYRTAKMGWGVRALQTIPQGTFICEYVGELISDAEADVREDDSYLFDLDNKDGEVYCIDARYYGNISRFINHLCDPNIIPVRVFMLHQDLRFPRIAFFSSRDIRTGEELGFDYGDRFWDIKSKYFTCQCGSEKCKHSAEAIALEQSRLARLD
In short: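 Readings reflect AlphaScreen signal from monomethyl-H3K9 antibody detection. HMT at 20 nM; substrate b-H3K9 500 nM; cofactor SAM 20 uM; 2 h RT reaction; compounds tested as titrations in qHTS with 15 min preincubation.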
Further: nearly all actives have a fitted effect of over 75% in size.
On the % scale 0 is the no-effect control and ±100 the full control effect; potency means the concentration at half of the fitted maximal effect.

Compound | activity, negative = inhibition | Potency
C=CCn1c2ccccc2c2nnc(SC(CC)C(=O)Nc3nc(C)c(C(=O)OCC)s3)nc21 (stereo not drawn) | 6.8% [at 102 µM] | –
Cc1nc2cnc(Nc3ccccc3)nc2n(C[C@H]2CCCO2)c1=O | 8.09% [at 0.501 µM] | –
Cc1c(O)c(C)c2c(c1O)C(=O)C[C@@H](c1ccccc1)O2 | 17.8% [at 2.33 µM] | –
CCOc1cc(N2CCOCC2)c(OCC)cc1NC(=O)c1ccc(C)s1 | – | 44.7 µM (active)
COc1ccc(-c2sc3ccc(OC)cc3c2C#Cc2ccccn2)cc1 | -2.78% [at 0.501 µM] | –
CCCC1OC23CCCCC2C(C#N)(C#N)C1(C#N)C(=N)O3 (stereo not drawn) | – | 17.8 µM (active)
COc1cc2ccccc2cc1C(=O)Nc1ccccc1C | 16.4% | –
COc1cc(OC)c(OC)cc1/C=C/c1nc2ccccc2c(=O)n1-c1ccc(Br)c(C)c1 | -42.8% | –
COc1ccc(OC)c(CCNC(=O)CCCn2c(=O)c3cccn3c3cccnc32)c1 | -8.79% | –
O=C(CN1C(=O)S/C(=C\c2ccccc2Cl)C1=O)NC1C=CS(=O)(=O)C1 (stereo not drawn) | 25.3% [at 102 µM] | –
CCC(=C/c1sc2ccc3ccccc3c2[n+]1C)/C=C1\Sc2ccc3ccccc3c2N1C | – | 3.16 µM (active)
COC(=O)c1cc(NC(=O)CCc2c(C)nc3c4c(C)cc(C)nc4nn3c2C)cc(C(=O)OC)c1 | 5.96% | –
CCOC(=O)c1c(C)oc2nc(C)nc(Nc3ccc(CC)cc3)c12 | -15% | –
CCOc1ccccc1NC(=O)Cn1nnc(C(=O)Nc2ccc(C)c(C)c2)c1N | -6.58% | –
O=C(COC(=O)c1ccc(Oc2ccccc2)cc1)Nc1nnc(-c2ccccc2)o1 | 17.6% [at 12.7 µM] | –
Cc1ccc(C)c(OCC(=O)NNC(=O)C2CCC2)c1 | -2.65% [at 12.7 µM] | –
COc1ccc(S(=O)(=O)NCc2ccc(C(=O)N(C)Cc3ccco3)cc2)cc1 | -7.57% [at 102 µM] | –
Cc1ccc(C)c(NC(=O)CSC2=Nc3ccccc3N=C(c3ccc(F)cc3)C2)c1 | 5.92% | –
CC(=O)N1CCc2cc(S(=O)(=O)NC3CCCCC3)ccc21 | -3.98% [at 102 µM] | –
CCN(C(=O)c1sc2cc(OC)ccc2c1Cl)c1ccccc1 | 52.3% | –
Cc1cc(C)c(NC(=O)CSc2nc3nccnc3c(=O)n2CCc2c[nH]c3ccccc23)c(C)c1 | 4.58% | –
O=C(OCc1ccc([N+](=O)[O-])cc1)c1ccccn1 | -29.9% [at 102 µM] | –
COc1ccc(OCc2cc(C(=O)N3CCCC3)no2)c2ccccc12 | – | 39.8 µM (active)
CCOC(=O)CNC(=O)N1c2ccccc2Sc2ccccc21 | 20.2% [at 102 µM] | –
Cc1ccc(NC(=O)c2oc3ccc(S(=O)(=O)N4CCCCC4)cc3c2C)cc1Cl | 0.299% | –

Compound | activity, negative = inhibition | Potency
CC(=O)Nc1cc(C(=O)NCc2ccc(F)cc2)ccc1Sc1ccc(F)cc1 | -1.44% | –
CCc1ccccc1OCCSc1nc(-c2cccs2)nc2cc(=O)[nH]n12 | 8.02% | –
O=P(O)(CP(=O)(c1ccccc1)c1ccccc1)c1ccccc1O | – | 50.1 µM (active)
CC(C)n1c(SCC(=O)Nc2ccccc2N2CCCCC2)nc2c1c(=O)n(C)c(=O)n2C | 5.12% | –
Cc1cccc(N2CCN(C3=C(c4ccccc4)C(=O)c4ccccc43)CC2)c1C | – | 3.55 µM (active)
CCC(C(=O)Nc1cccc(Cl)c1C)n1nc(-c2ccc(C)cc2)ccc1=O (stereo not drawn) | -3.11% | –
COc1ccc2nc(Nc3nc(-c4cc5ccccc5oc4=O)cs3)sc2c1 | 22.6% | –
CCn1c(NC(=O)c2ccccc2)c(-c2cccs2)c(=O)c2ccccc21 | -9.9% [at 102 µM] | –
CCc1cc(C(c2ccccc2OC)N2CCOCC2)c(NC(=O)c2ccccc2)s1 (stereo not drawn) | 7.98% [at 0.501 µM] | –
Cc1ccc(N2C(=O)CC(NCc3ccc4c(c3)OCO4)C2=O)cc1Cl (stereo not drawn) | – | 39.8 µM (active)
COc1cccc(NC(=O)C(Sc2nnnn2C)c2ccccc2)c1 (stereo not drawn) | 5.67% [at 102 µM] | –
COc1ccc(N2C(=O)CNC2=S)cc1 | -12.5% | –
CCS(=O)(=O)c1ncc(N(Cc2ccc(F)cc2)Cc2ccco2)c(C(=O)Nc2cc(C)ccc2C)n1 | 3.17% | –
COC(=O)c1sc(=S)n(-c2ccc(Cl)cc2)c1C | -36.4% | –
COc1cc(Br)c(-c2sc(Nc3ccccc3)n[n+]2-c2ccccc2)cc1OC | – | 28.2 µM (active)
COc1ccccc1NC(=O)COC(=O)c1ccccc1SCC(=O)N1CCCC1 | -3.4% | –
COC(=O)CNC(c1ccccc1Cl)c1cc(Br)ccc1NC(=O)CCN1CCOCC1 (stereo not drawn) | – | 39.8 µM (active)
O=C(CSc1oc(-c2ccco2)nc1S(=O)(=O)c1ccc(Cl)cc1)c1ccccc1 | -1.32% | –
CC1CCCN(C(=O)c2cc(-c3ccco3)nc3ccccc23)C1 (stereo not drawn) | -9.53% [at 2.33 µM] | –
Cc1ccccc1C(=O)Nc1nnc(S(=O)(=O)N(C)c2ccc(Cl)cc2)s1 | -0.311% | –
CCn1c(SCC(=O)Nc2ccc(S(=O)(=O)Nc3onc(C)c3C)cc2)nnc1-c1ccccc1 | -43.1% | –
COc1ccc(-c2c(-c3cc(OC)cc(OC)c3)n(C)c3ccc(-c4ccn[nH]4)cc23)cc1 | 2.71% [at 0.501 µM] | –
COc1ccccc1NC(=O)c1cc(N2C(=O)C3C4CCC(C4)C3C2=O)ccc1Cl (stereo not drawn) | -0.617% | –
Cc1cccc(C(=O)NCC(=O)OCC(=O)N2CC3(C)CC2CC(C)(C)C3)c1 (stereo not drawn) | – | 6.31 µM (active)
CC(=O)Nc1ccc(NC(=O)C(NS(=O)(=O)c2ccc3c(c2)OCCO3)C(C)C)cc1 (stereo not drawn) | 15.5% [at 12.7 µM] | –

Compound | activity, negative = inhibition | Potency
Cc1cccc(NC(=O)c2ccc(COc3ccccc3[N+](=O)[O-])o2)n1 | -23.8% [at 102 µM] | –
CCNC(=O)N1CCCC(C(=O)c2ccc(-c3ccccc3)cc2)C1 (stereo not drawn) | 51.8% [at 102 µM] | –
O=C(CNC(=O)c1ccccc1Br)NCCSc1ccc(Br)cc1 | -0.242% [at 102 µM] | –
COc1ccc(C2CC(c3ccccc3)=NN2C(=O)COC(=O)COc2ccccc2)cc1 (stereo not drawn) | -3.35% [at 102 µM] | –
Cc1ccc(C(=O)OCC(=O)NCc2cc(C)c(O)c(C)c2)cc1S(=O)(=O)N1CCCCC1 | 5% | –
CC(C)CCNC(=O)CSc1nc2ccccc2nc1Cc1ccc(Cl)cc1 | 14.1% | –
CCCCCCCNC(=O)C1(CC2CC(c3cccc(Br)c3)=NO2)CCN(C(=O)c2cc(OCC)c(OCC)c(OCC)c2)CC1 (stereo not drawn) | -31.9% [at 2.33 µM] | –
CCN(CC)S(=O)(=O)c1ccc2c(c1)N(CC(=O)NCC(C)c1ccccc1)C(=O)CO2 (stereo not drawn) | -7.99% | –
O=S(=O)(c1ccc(SCc2ccc(Br)cc2)nc1)N1CCOCC1 | -2.71% [at 12.7 µM] | –
CC1(C)Cc2ccccc2-c2[nH]c(=S)[nH]c(=O)c21 | – | 10 µM (active)
Nc1ccc(Nc2ccccc2)cc1 | – | 4.47 µM (active)
Cc1ccc(N2C(=O)C3CC3C2=O)cc1 (stereo not drawn) | 11.1% [at 102 µM] | –
Cc1ccc(Nc2nc(-c3ccc(O)cc3O)cs2)nc1 | – | 10 µM (active)
Cc1c(C(=O)N2CCOCC2)[nH]c2ccc(OCc3ccccc3)cc12 | -37.5% [at 12.7 µM] | –
CC1CCC(CN2CCN=C2N(C)C)CC1 (stereo not drawn) | 11.1% [at 12.7 µM] | –
CC(C)(C)c1cc(CN2CCN(CCC#N)CC2)cc(C(C)(C)C)c1O | – | 17.8 µM (active)
Cc1nn(Cc2ccc(F)cc2)c(C)c1NC(=O)c1cc(CC(C)C)on1 | -7.61% | –
CCc1nc2cccnc2n1-c1ccc(CC(=O)Nc2c(C)cccc2C)cc1 | -10.5% | –
O=C(NC1CCN(Cc2ccccc2)CC1)c1ccc(Cn2c(=O)c3ccccc3n(Cc3cccc(F)c3)c2=O)cc1 | 5.83% | –
CCc1ccc(C2C(C#N)=C(N)N(N(C)C)C3=C2C(=O)CCC3)s1 (stereo not drawn) | -12.3% | –
O=C(c1ccc(Cl)cc1)n1nc(-c2cccnc2)nc1NCc1ccc(F)cc1 | 8.04% | –
CCN(C(=O)COC(=O)Cc1c(F)cccc1Cl)c1c(N)n(Cc2ccccc2)c(=O)[nH]c1=O | 1.45% [at 12.7 µM] | –
O=C(Nc1cccc(F)c1)NC1CCCc2ccccc21 (stereo not drawn) | 80.8% [at 102 µM] | –
CS(=O)(=O)c1sc(C(=O)NC(=S)Nc2ccc(OC(F)(F)F)cc2)c2c1C=CCC2 | – | 50.1 µM (active)
Cc1cccc(-n2cnc(C(=O)NNC(=S)Nc3ccccc3)c2)n1 | – | 28.2 µM (active)

Compound | activity, negative = inhibition | Potency
CC1CCN(S(=O)(=O)c2ccc3c(c2)N(CC(=O)NCc2ccccc2Cl)C(=O)CO3)CC1 | 18.5% | –
CCN(CC)C(=O)c1sc2nc(-c3ccccc3)ccc2c1N | – | 17.8 µM (active)
COc1ccc(C(C#N)(CC(=O)O)c2cnccn2)cc1OC (stereo not drawn) | 3.29% [at 2.33 µM] | –
COc1ccc(C(=O)N2CCN(c3ccc(C(C)=O)cc3F)CC2)cc1S(=O)(=O)NC1CC1 | 15.5% [at 2.33 µM] | –
CCCCNC(=O)N(O)C1N(/N=C/c2ccccc2O)C(=S)SC1(C)C (stereo not drawn) | 17.2% [at 102 µM] | –
COc1ccc(-c2nonc2NC(=O)c2oc3ccc(F)cc3c2C)cc1OC | 1.61% [at 102 µM] | –
COc1ccc(CCNc2nc3c(-c4cccc(F)c4)nnn3c3ccccc23)cc1OC | -26.3% | –
Cc1cccc(NC(=O)c2nc(S(=O)(=O)Cc3ccccc3)ncc2Cl)c1 | – | 39.8 µM (active)
O=C(c1cccs1)c1cn(CCOc2ccc(Cl)cc2)c2ccccc12 | -2.07% | –
COCCNC(=S)N/N=C/c1c(C)[nH]c2ccccc12 | -8.34% | –
CN1CCN(c2ccc([N+](=O)[O-])c(Sc3nc4ccccc4[nH]3)c2)CC1 | – | 10 µM (active)
COC(=O)N/N=C/c1c[n+]([O-])c2ccccc2[n+]1[O-] | -33.5% | –
COC(=O)c1cnc(N2CCN(c3ccccc3OC)CC2)c2ccccc12 | 13.9% | –
Cc1cc(C)cc(NC(=O)CCCc2nc(-c3ccccc3Cl)no2)c1 | 6.38% | –
COc1ccccc1CNC(=O)c1ccc(NC(=O)N2CC(C)Sc3ccccc32)cc1 (stereo not drawn) | 7.67% | –
Cc1ccc(-c2nn3c(=O)cc(CN4CCN(C(=O)Nc5cccc(C(F)(F)F)c5)CC4)nc3s2)cc1 | 7.31% | –
C=CCn1c(SCc2ccc(C(=O)NCCO)cc2)nc2ccccc2c1=O | -5.22% [at 102 µM] | –
COc1cc(C(=S)NCc2ccccc2)cc(Br)c1O | – | 2.51 µM (active)
O=C(Nc1cccc2cccnc12)c1cccc2c(Br)cccc12 | -2.34% | –
Cn1c(CNc2nc(-c3ccccc3)cs2)nnc1SCC(=O)c1ccccc1 | – | 39.8 µM (active)
CC(C(=O)NC1CCCC1)N1CCN(S(=O)(=O)c2ccccc2Cl)CC1 (stereo not drawn) | 1.28% [at 0.501 µM] | –
Oc1cccc(/C=N/Nc2ccc(Cl)nn2)c1O | 32.7% [at 102 µM] | –
CCOC(=O)c1ccc(NC(=O)CC2C(=O)N(c3cccc(OC)c3)C(=O)N2C2CCCCC2)cc1 (stereo not drawn) | -29% | –

From PubChem BioAssay AID504332 (National Center for Advancing Translational Sciences (NCATS), 2011)
